Data on 46 molecules can be found in PubChem BioAssay AID2685 (National Center for Advancing Translational Sciences (NCATS), 2010).

Screen size: about 320,000 compounds; about 2,100 (0.66%) were called active. Inconclusive results (about 53%) are left out. Calls follow the shape of the dose curve; as a rule, active = well fitted inhibition curve with a large enough effect in the signal ratio, with a control signal flat (not every such curve was filed as active); inconclusive = small, poorly fitted or top-dose-only effect, or effect the other way, or a change in a side signal; inactive = flat fitted curve, though single readings scatter; the % refers to the signal ratio. The list comes from a sample in which actives are over-represented; it also holds similar structures and randomly drawn compounds.
Potency is read from the fitted curve at half-maximal effect.

The nature of the assay: qHTS Assay for Lipid Storage Modulators in Drosophila S3 Cells.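 As to cell number change: cells counted by Cell Tracker Red CMTPX staining in the red channel.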 As to lipid storage change, negative = inhibition: % is scaled to controls: 0 for no effect and ±100 for the full control effect. Conditions: BODIPY lipid droplet fluorescence, 18-24 h, cells fed with added oleic acid; cell number change: measured here: cell count max response; series mostly up to 46.1 µM; lipid storage change, negative = inhibition: at the top concentration. The method, boiled down:
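Laser-scanning cytometry quantifies lipid droplet accumulation (500–530 nm total intensity; droplet/cell object ratio) in oleic acid-fed (400 uM added) Drosophila S3 cells treated with a concentration series. 20 uM Triacsin C defined 100% inhibition.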
(qHTS replaces the single test concentration by a dilution series.)
For `Cc1nnc(SCC(=O)N(C)c2c(N)n(Cc3ccccc3)c(=O)[nH]c2=O)n1Cc1ccccc1`, the “lipid storage change, negative = inhibition” value was -5.33% (inactive) and the cell number change is 4.04%.

For the molecule `Nc1c(N(CCC2=CCCCC2)C(=O)C2CC2)c(=O)[nH]c(=O)n1Cc1ccccc1`, the “lipid storage change, negative = inhibition” value is -4.29% (inactive) and the cell number change is 10.2%. Taken in the same sequence, the figures for `O=C(Nc1ccccc1)N(CCN1CCOCC1)Cc1cccc(Cl)c1` were 16.6% (inactive) and -10.2%. Take `Cc1ccc(NC(=O)c2cc(S(=O)(=O)NCCC3=CCCCC3)ccc2F)cc1`: the “lipid storage change, negative = inhibition” value is -15.8% (inactive) and the cell number change is -3.48%. Take `CC(=Nc1ccc(Br)cc1)c1sc2ccccc2c1O`: the outcome was inactive. For `COc1ccc(NC(=O)C(OC(=O)c2ccc([N+](=O)[O-])o2)c2ccccc2)cc1Cl` (stereo not drawn), the “lipid storage change, negative = inhibition” value is 0.0378% (inactive) and the cell number change was 0.814%. Regarding `Clc1nnc(N2CCCCC2)c2ccccc12`, the “lipid storage change, negative = inhibition” value is -14% (inactive). In the case of `CCn1c(=O)c(C(=O)NCc2ccccc2OC)c(O)c2ccccc21`, the result was inactive and the cell number change is 3.38%. In the case of `CC(=O)Nc1ccc(-n2c(C)ccc2-c2ccccc2)cc1`, the “lipid storage change, negative = inhibition” value was 6.88% (inactive) and the cell number change worked out at 12.4%. For the molecule `CCCCOc1cccc(C(=O)O)c1`, the molecule was classed as inactive and the cell number change amounted to -9.86%.

Consider `Cc1ccc2[nH]c(=O)c(CN(C)C(=O)c3cccs3)cc2c1`, for which the “lipid storage change, negative = inhibition” value is -3.04% (inactive) and the cell number change was -11.8%.

In the case of `O=C(NNc1cccc(Cl)n1)Nc1ccc(Cl)cc1`, the “lipid storage change, negative = inhibition” value was 17.2% (inactive) and the cell number change turned out to be -10.7%. The corresponding values for `COc1ccccc1CNN` are -3.56% (inactive) and -17.3%.

Regarding `O=C(c1ccccc1)c1nc2c(n1O)CCCCC2`, the molecule was classed as inactive. Turning to `O=C(COC(=O)c1ccc(S(=O)(=O)NCc2ccco2)cc1)NCC1CCCCC1`, the Potency is 25.9 µM (active) and the cell number change is -12.1%. On to `CCOC(=O)CSc1nc2c(c(=O)n1-c1ccc(OC)cc1)SCC2`, for which the outcome was inactive. For the molecule `O=C(CSc1nnc(-c2ccncc2)n1-c1ccccc1)Nc1ccc(C(=O)O)cc1`, the “lipid storage change, negative = inhibition” value is 2.17% (inactive) and the cell number change came out at 4.34%. Taken in the same sequence, the figures for `CCCSc1ccc([C@@H]2[C@H]3C(=O)N(CC)C(=O)[C@H]3[C@]3(C(=O)OC)CCCN23)cc1OC` were 14.4% (inactive) and 11.7%. Taken in the same sequence, the figures for `CCCN(CCC)S(=O)(=O)c1ccc2c(c1)CCCN2C(C)=O` were 13.4% (inactive) and -13.4%.

As to `CCc1ccc(CN(C(=O)c2oc3ccccc3c2C)C2CCS(=O)(=O)C2)cc1` (stereo not drawn), the “lipid storage change, negative = inhibition” value is -21.5% (inactive) and the cell number change was 23.1%.

For `CCN=C1S/C(=C/c2ccc(-c3ccc(F)cc3)o2)C(=O)N1CC`, the Potency is 18.4 µM (active) and the cell number change was 4.49%.

As for `CC1=[N+]([O-])C(C)(C)C(C)N(O)C1=O` (stereo not drawn), the call was inactive and the cell number change is 1.53%. Turning to `Cn1c(=O)c(Nc2ccc(O)cc2)c2c3c(cccc31)C(=O)c1ccccc1-2`, the call was inactive and the cell number change turned out to be 4.29%. As for `Cc1cccc(NC(=O)CNC(=O)COc2ccc(C(=O)c3ccc(F)cc3)cc2)c1C`, the “lipid storage change, negative = inhibition” value was 26.3% (inactive) and the cell number change was 8.34%. `O=C(O)c1ccccc1N/N=C/C1=C(N2CCOCC2)C(=C\c2ccccc2)/CC1`: the “lipid storage change, negative = inhibition” value was 8.4% (inactive).

Turning to `CCC(C)[C@H](NC(=O)NCCCN1CCOCC1)C(=O)OC` (stereo partly drawn), the molecule was called inactive and the cell number change is 4.55%.

`Cc1ccc(NC2SC(=O)N(CC(=O)O)C2=O)cc1` (stereo not drawn): the Potency was 23.1 µM (active) and the cell number change was -7.73%. As to `Cc1ccc(C(=O)N2CCN(c3ccccc3)CC2)cc1S(=O)(=O)N1CCOCC1`, the result was inactive and the cell number change was 22%. Take `CC(C)(C)c1cc(OC(=O)c2ccncc2)ccc1O`: the “lipid storage change, negative = inhibition” value is -0.115% (inactive) and the cell number change is -10.2%.

In the case of `Nc1nc(-c2ccccc2)c(-c2ccccc2)s1`, the “lipid storage change, negative = inhibition” value was 2.72% (inactive). As to `CCOC(=O)Cc1csc(NC(=O)/C=C/c2ccccc2Cl)n1`, the “lipid storage change, negative = inhibition” value was 12.2% (inactive) and the cell number change was -1.33%. Turning to `O=C(COC(=O)c1cccc(C(=O)OCC(=O)NC2CCCCC2)n1)NC1CCCCC1`, the Potency was 20.6 µM (active) and the cell number change is -17.1%. Regarding `Clc1ccc(C2=Nn3c(nnc3-c3cccnc3)SC2)s1`, the “lipid storage change, negative = inhibition” value is 2.18% (inactive) and the cell number change is -22.1%.

As to `COCCCNC(=O)c1c(N)n(/N=C/c2ccccn2)c2nc3ccccc3nc12`, the Potency was 7.31 µM (active). In the case of `Cc1cc(C)nc(SCC(=O)Nn2cnnc2)n1`, the outcome was inactive and the cell number change stood at -0.845%. For `Cc1noc(C)c1S(=O)(=O)N1CCC(C(=O)Nc2ccc(OC(F)(F)F)cc2)CC1`, the Potency was 18.4 µM (active) and the cell number change is -15.1%.

Take `COc1ccc(C2CC(c3ccc(OC)cc3OC(C)=O)=NN2C(=O)c2ccccc2)cc1` (stereo not drawn): the outcome was inactive and the cell number change is -16.6%. As for `COc1ccc2c3n(nc2c1)CCN=C3c1ccc(Cl)cc1`, the “lipid storage change, negative = inhibition” value was 18.2% (inactive) and the cell number change was found to be 28.7%.

Take `CCN(c1ccccc1)S(=O)(=O)c1cc(C(=O)O)ccc1C`: the result was inactive and the cell number change was -3.04%. Regarding `COc1ccc2c(c1)C(=O)N(c1ccccc1)C(=O)C2`, the Potency is 23.1 µM (active) and the cell number change came out at -11.7%. As to `C=CCNC(=O)/C(C#N)=C\c1cc(Cl)c(O)c(OCC)c1`, the “lipid storage change, negative = inhibition” value was -22% (inactive) and the cell number change was 2.03%. As for `CCN1CCN(CC(=O)Nc2ccc(N(C)C)cc2)CC1`, the molecule was classed as inactive and the cell number change came out at 14.8%. With `CCOc1ccc(OCCN2CCCCC2)cc1`, the call was inactive and the cell number change was -0.326%. Regarding `CCOC(=O)C1=C(CN2CCN(C(=O)c3ccco3)CC2)NC(=O)NC1c1ccc(OC(C)C)cc1` (stereo not drawn), the Potency is 18.4 µM (active) and the cell number change worked out at -20.3%. With `CCn1cc(C2CC(=O)NC2=O)c2ccccc21` (stereo not drawn), the “lipid storage change, negative = inhibition” value is 15.1% (inactive).

`O=C(CCn1c(=O)[nH]c2ccsc2c1=O)N1CCN(Cc2ccc3c(c2)OCO3)CC1`: the molecule was called inactive.
